HIV RNase H inh-1 = inhibitors of HIV-1 reverse transcriptase RNase H | P04585 | RT-RNase H RNA/DNA duplex cleavage, fluorescence | inhibition, % at 10 µM | 65,000 tested, 1.9% active; in the data active = inhibition above about 50%
HIV RNase H inh-2 = confirmation of HIV-1 reverse transcriptase RNase H inhibitors; inhibition, % at 10 µM; AID 651; Recombinant RT RNase H, fluorescent RNA/DNA duplex cleavage; shares compounds with HIV RNase H inh-1; 1,000 tested, 39% active; in the data active = inhibition above about 48%; inconclusive = no clear call, values can overlap the other calls
The depositor's hits bear a star; ? = inconclusive. Many of the other results were omitted from the sample, so hits are more common in it than they were.

SMILES	HIV RNase H inh-1	others
Cc1ccc(CN(CC(=O)NCCc2ccccc2)C(=O)CCCC(=O)Nc2cc(C)on2)cc1	-69
CC1CCN(C(=O)c2cc3ccccc3o2)CC1	-6
Oc1ccc(N=Cc2ccc(O)c(O)c2)cc1	50
O=C(O)C1Sc2[nH]c(=O)sc2C2c3cc(Cl)ccc3OC(=O)C12 (centres undefined)	72*	HIV RNase H inh-2=20
CCCSc1nc2c(cnn2-c2ccc(Cl)cc2)c(=O)[nH]1	56*	HIV RNase H inh-2=67*
COC(=O)c1ccsc1NC(=O)CN1C(=O)CCC1=O	-3
C/C=C/Cn1c(SCc2ccc(C)cc2)nc2c1c(=O)[nH]c(=O)n2C	-10
CCOC(=O)c1oc2ccc(S(=O)(=O)Nc3ccc4c(c3)n(C)c(=O)n4C)cc2c1C	-5
O=C(NC1(C(F)(F)F)NC(=O)N(C2CCCCC2)C1=O)c1cccs1 (centres undefined)	1
Cc1ccccc1-n1nnnc1SC1CCOC1=O (centres undefined)	-28
CCOc1ccc(CCNC(=O)C2CCN(c3nn4c(=O)cc(C)nc4s3)CC2)cc1OCC	-7
COc1ccc2[nH]cc(CCN=C3SCC(=O)N3C)c2c1	79*	HIV RNase H inh-2=24
[O-][n+]1c2ccc3nonc3c2nn1-c1ccccc1Cl	-6
COc1ccc2c(CC(=O)Nc3ccc(OC)c(NS(=O)(=O)c4ccc(F)cc4)c3)coc2c1	8
CCn1c(C(=O)NCc2cccnc2)cc2sc(Cl)cc21	-1
COc1cccc(C(=O)Cn2c(=O)n(CC3CCCO3)c(=O)c3ccccc32)c1 (centres undefined)	-2
CCc1ccc(C2C(C#N)=C(N)SC(N)=C2C#N)s1	11
Cc1nc(SCCCSc2n[nH]c(C)n2)n[nH]1	-13
c1cncc(-c2nn3c(Cn4cnc5ccccc54)nnc3s2)c1	97*	HIV RNase H inh-2=68*
COc1ccccc1NC(=O)Cn1cnc2c(cnn2-c2ccccc2)c1=O	-6
Cc1ccc(/C=C/C2=Cc3c(sc(NC(=O)CSc4n[nH]c(N)n4)c3C#N)C(C)(C)C2)o1	96*	HIV RNase H inh-2=67*
N#CCSc1nnc(Cc2ccc3c(c2)OCO3)o1	-2
CCn1c2ccccc2c2nnc(SCc3cc(=O)n4ccsc4n3)nc21	-16
Cc1cc(-c2cc(-c3ccc(Cl)cc3)nc(N)c2C#N)co1	37
Cc1cc(NC(=O)CSc2ccc(-c3nc4cc(C)c(C)cc4[nH]3)cn2)no1	70*	HIV RNase H inh-2=72*
SMILES	HIV RNase H inh-1	others
O=C(Nc1ncc2c(n1)CC(c1ccco1)CC2=O)c1ccccc1 (centres undefined)	-2
CCN(CC)c1ccc(N=Cc2c(O)n(CCC3=CCCCC3)c(=O)[nH]c2=O)cc1	18
CC(C)Cn1c(=O)c(C(=O)Nc2ccncc2)c(O)c2ccccc21	71*	HIV RNase H inh-2=47
CCOC(=O)NC(Nc1ccc(S(N)(=O)=O)cc1)(C(=O)OCC)C(F)(F)F (centres undefined)	-10
CCn1cc(Br)c(C(=O)Nc2ccc(C(=O)OC(C)C)cc2)n1	1
C=CCOC(=O)CC(NC(=O)c1ccccc1)c1ccccc1 (centres undefined)	-6
CCc1ccccc1NC1=NCC(=O)N1C1CCCCC1	83*	HIV RNase H inh-2=20
O=C(Nc1nnc(CCc2ccccc2)s1)c1ccco1	-13
O=C(Cc1ccccc1)Nc1nnc(-c2cccs2)s1	19
O=C(c1cnn2c(C(F)(F)F)cc(-c3ccco3)nc12)N1CCc2ccccc2C1	-7
O=C(Nc1ccc(NC(=O)C2CC2)nc1)c1ccncc1	10
O=C(Nc1ccccc1F)c1ccc(S(=O)(=O)NCC2CCCO2)cc1 (centres undefined)	6
O=C1c2ccccc2C(=O)N1Cc1nc2ccccc2c(=O)n1CCN1CCOCC1	-8
CCOC(=O)c1sc(N(Cc2ccccc2)C(=O)CSc2nnc(C3CC3)n2N)nc1C	-40
CC1CCN(C(=O)Cn2cc3c(n2)CCCC3)CC1	3
O=C1CC(N2CCN(C3CCc4ccccc4C3)CC2)C(=O)N1c1ccccc1 (centres undefined)	-3
CCC1Cc2c(nc3c4c(nc(N5CCOCC5)c(C#N)c24)NC(C)=N3)O1 (centres undefined)	-3
O=C(C1CCC1)N1CCc2cc(S(=O)(=O)NCCN3CCN(c4ccccc4F)CC3)ccc21	0
CCCCOC(=O)CSCC(=O)Nc1cc(C)on1	71*	HIV RNase H inh-2=5
C/C=C/Cn1c(SC)nc2c1c(=O)[nH]c(=O)n2C	77*	HIV RNase H inh-2=?
COC(=O)c1ccc(CSc2nc3c(cnn3-c3ccc(Cl)cc3)c(=O)[nH]2)o1	59*	HIV RNase H inh-2=18
CCn1c2ccccc2c2nnc(SCC(=O)N3CC(C)OC(C)C3)nc21 (centres undefined)	0
Cc1cnc(NC(=O)c2c(O)c3cccc4c3n(c2=O)CCC4)s1	-6
CCC1(C)Cc2c(C#N)c(N)n(-c3ccccc3)c(=O)c2CO1 (centres undefined)	-7
CCCCn1c2c(c(=O)n(C)c1=O)C(c1ccc(OC)cc1)N1CCCCCC1=N2 (centres undefined)	-14
CCOC(=O)c1c(N)sc2c1CCS(=O)(=O)C2	46
CCOC(=O)c1c(C)[nH]c(C(=O)Cn2nnc(-c3ccccc3)n2)c1C	36
Cc1cc(CCN2CCC(=O)NC2=O)ccc1OC(C)C	-14
CCC(C(=O)NC1CCCC1)N(C(=O)Cn1nnc(-c2ccc(C)o2)n1)c1cnc2ccccc2c1 (centres undefined)	66*	HIV RNase H inh-2=47
CCn1nnnc1-c1ccc(OC)c(S(=O)(=O)NCCc2ccccc2)c1	-9

Screening data: PubChem, University of Pittsburgh Molecular Library Screening Center
